Data reported in PubChem BioAssay (Tox21).
Inconclusive results are not listed. Activity calls are given as the source filed them. Calls come from the whole dose curve; as a rule, active = well fitted activation curve with a large enough effect in the signal ratio in the repeat runs (not every such curve was filed as active); inconclusive = weak or mixed curves, or effect the other way; inactive = flat fitted curve, though single readings scatter; the % refers to the signal ratio.

The compounds below were run against Bile acid receptor (Homo sapiens) (UniProt Q96RI1) (assay: qHTS assay to identify small molecule agonists of the farnesoid-X-receptor (FXR) signaling pathway (AID 743220)). Conditions: HEK293T FXR-UAS-bla, beta-lactamase FRET ratio, 16 h; series mostly up to 62.6 µM.
Chain of Bile acid receptor (Homo sapiens) (Q96RI1 whole entry, looked up): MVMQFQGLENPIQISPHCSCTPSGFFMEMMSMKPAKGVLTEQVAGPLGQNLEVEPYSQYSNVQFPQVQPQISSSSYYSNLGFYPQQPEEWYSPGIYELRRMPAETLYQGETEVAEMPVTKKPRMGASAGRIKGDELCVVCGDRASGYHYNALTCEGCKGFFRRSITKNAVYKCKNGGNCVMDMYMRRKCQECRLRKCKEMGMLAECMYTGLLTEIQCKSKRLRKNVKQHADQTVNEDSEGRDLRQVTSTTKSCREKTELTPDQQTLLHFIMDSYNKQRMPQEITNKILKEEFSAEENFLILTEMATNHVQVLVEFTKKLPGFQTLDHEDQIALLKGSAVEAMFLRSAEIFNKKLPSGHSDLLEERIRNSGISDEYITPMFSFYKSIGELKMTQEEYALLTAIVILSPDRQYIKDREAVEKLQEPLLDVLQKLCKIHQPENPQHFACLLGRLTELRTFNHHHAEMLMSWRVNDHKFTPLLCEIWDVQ
Description: National Center for Advancing Translational Sciences [NCATS]
NIH Chemical Genomics Center [NCGC]
U.S. Environmental Protection Agency [EPA]
National Institutes of Environmental Health Sciences [NIEHS]
National Toxicology Program [NTP]
U.S. Food and Drug Administration [FDA]
The farnesoid-X-receptor (FXR), a nuclear hormone receptor, is highly expressed in liver, intestine, kidney and adrenal cortex. Natural ligands of FXR are the bile acids (Cholic acid, Chenodeoxy cholic acid etc). FXR is an important regulator of diverse metabolic pathways, including the bile acid homeostasis, lipid and glucose metabolisms. FXR regulates the expression of target genes by binding either as a monomer or as a heterodimer with the retinoid X receptor (RXR). Numerous studies have reported that FXR exerts protective function during cholestasis, diabetes, liver regeneration, and cancer. To identify compounds that activate FXR signaling, GeneBLAzer FXR-UAS-bla HEK 293T cell line (Invitrogen, Carlsbad, CA) containing a beta-lactamase reporter gene under the control of a UAS response element was used to screen the Tox21 10K compound library.
Tox21 Assay Protocol Summary:
FXR-bla cells were dispensed at 5000 cells/5uL/well in 1536-well black wall/clear bottom plates using a Multidrop Combi (Thermo Fisher Scientific, Waltham, MA) dispenser. After the assay plates were incubated at 37C and 5% CO2 for 5 h, 23 nL of compounds dissolved in DMSO, positive controls or DMSO only was transferred to the assay plate by a Pintool station (Kalypsys, San Diego, CA). The assay plates were incubated at 37C for 16 h. After 1 uL of LiveBLAzerTM B/G FRET substrate was added using a Bioraptr Flying Reagent Dispenser (FRD) workstation (Beckman Coulter, Indianapolis, IN), the plates were incubated at room temperature for 2 h, and fluorescence intensity was measured by an Envision plate reader (PerkinElmer, Shelton, CT).

Compound	outcome
CC(C)C[C@@H](N)C(=O)O	inactive
CCCCc1nc(Cl)c(CO)n1Cc1ccc(-c2ccccc2-c2nn[nH]n2)cc1	inactive
CC(CC=O)CC(C)(C)C (stereo not given)	inactive
CCN(C=O)CC	inactive
C=C(C)C(=O)OCC(O)CO (stereo not given)	inactive
CC(C)CCCO	inactive
COc1cc(C(=O)OC(COCCC(C)C)CN2CCOCC2)cc(OC)c1OC (stereo not given)	inactive
Nc1c2c(nc3c1CCC3)CCCC2	inactive
Clc1cc(Cl)c(Cl)nc1Cl	inactive
O=Cc1cccc(Br)c1	inactive
CC(=O)c1cnccn1	inactive
Nc1ccn([C@@H]2O[C@H](CO)[C@@H](O)C2(F)F)c(=O)n1	inactive
CN(C)C(=O)Oc1cccc([N+](C)(C)C)c1	inactive
CNCCO	inactive
CCCCCCCCN1CCCC1=O	inactive
Cc1ccnc(NS(=O)(=O)c2ccc(N)cc2)n1	inactive
Nc1ccncc1N	inactive
N[C@H](C(=O)O)[C@@H](O)c1ccc(O)c(O)c1	inactive
CC12CCC(C(=O)C1=O)C2(C)C (stereo not given)	inactive
Cc1ccc(C(=O)c2ccccc2)cc1	inactive

Compound	outcome
CC(C#N)(CCC(=O)O)N=NC(C)(C#N)CCC(=O)O (stereo not given)	inactive
C[C@@H]1C[C@H]2[C@@H]3C[C@H](F)C4=CC(=O)C(Cl)=C[C@]4(C)[C@@]3(F)[C@@H](O)C[C@]2(C)[C@@]1(O)C(=O)CO	inactive
NCCCC[C@H](N[C@@H](CCc1ccccc1)C(=O)O)C(=O)N1CCC[C@H]1C(=O)O	inactive
C[N+]1(C)CCCC(OC(=O)C(O)(c2ccccc2)c2ccccc2)C1 (stereo not given)	inactive
NC(=O)Cc1cccc2ccccc12	inactive
CCN[C@H]1C[C@H](C)S(=O)(=O)c2sc(S(N)(=O)=O)cc21	inactive
CCC(C)(CCCC(C)C)OC(C)=O (stereo not given)	inactive
CC1=CC(=O)[C@H]2C[C@@H]1C2(C)C	inactive
Cc1coc2ccccc2c1=O	inactive
Cc1ccc(-c2ccccc2C#N)cc1	inactive
CCCCc1ccc2c(n1)[C@@H](c1ccc(OC)cc1C[C@H](C)C(=O)O)[C@H](C(=O)O)[C@H]2c1ccc2c(c1)OCO2	inactive
CC(C)=CCC/C(C)=C/C#N	inactive
CCCc1ncc(C[n+]2ccccc2C)c(N)n1	inactive
CC1=NN(c2cc(S(=O)(=O)O)ccc2Cl)C(=O)C1N=Nc1ccccc1 (stereo not given)	inactive
C=CC(=O)OCCCl	inactive
CC(N)C12CC3CC(CC(C3)C1)C2 (stereo not given)	inactive
FB(F)F	inactive
CCOC(=O)C(=O)CCCCCCl	inactive
CN(C)CCCCCCN(C)C	inactive
C=C(C)C(=O)OCC1CCCO1 (stereo not given)	inactive
